Laboratory results taken from paper PMC5836133, “The intracellular immune receptor Rx1 regulates the DNA-binding activity of a Golden2-like transcription factor”.
In all, about 16,000 sequences were measured (“e-score”: median about -0.044, highest 2% from about 0.38 on). The sample holds the highest values, similar sequences and a random draw of the others, so the mix is not that of the screen.

Biological target: T1, GST-NbGlk1(82-244) (Nicotiana benthamiana)
T1 chain: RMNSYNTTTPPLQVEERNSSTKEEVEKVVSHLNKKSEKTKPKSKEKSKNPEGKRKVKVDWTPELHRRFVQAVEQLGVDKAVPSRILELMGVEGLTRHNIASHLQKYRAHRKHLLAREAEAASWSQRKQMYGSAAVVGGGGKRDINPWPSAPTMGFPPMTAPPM
Experiment: protein-binding microarray; NbGlk1 is a Golden2-like transcription factor of Nicotiana benthamiana; high values mean tight binding
Conditions: protein: recombinant; tags: GST (pTH6838); dsDNA, one strand shown

| Sequence | binding signal |
| --- | --- |
| AATCATCA | 0.212 ± 0.0286 E-score |
| AATCAGAG | 0.229 ± 0.0948 E-score |
| AAATTCTA | 0.245 ± 0.0867 E-score |
| AATCTCAA | 0.421 ± 0.0141 E-score |
| ATTCTGGA | 0.248 ± 0.0551 E-score |
| AAGATCAG | 0.222 ± 0.0847 E-score |
| AAATATGG | 0.272 ± 0.0577 E-score |
| ACTGAAAT | 0.278 ± 0.0182 E-score |
| AGGGTAAT | 0.262 ± 0.0657 E-score |
| AGATTTTA | 0.414 ± 0.0235 E-score |
| CAAAAATC | 0.399 ± 0.00565 E-score |
| ATTTCTCA | 0.248 ± 0.108 E-score |
| AGAAAAAT | 0.252 ± 0.0352 E-score |
| ATCCTTGA | 0.218 ± 0.0175 E-score |
| AATCCAGT | 0.398 ± 0.00993 E-score |
| CAGATTGC | 0.4754 ± 0.00468 E-score |
| AAAATTAC | 0.203 ± 0.0427 E-score |
| ATTCCCCC | 0.37 ± 0.0231 E-score |
| AATCACGC | 0.256 E-score |
| AATAGATT | 0.406 ± 0.0231 E-score |
| ATCCGCGG | 0.28 ± 0.0747 E-score |
| AGATTTAA | 0.269 ± 0.0136 E-score |
| ATCCCGTA | 0.31 ± 0.0475 E-score |
| AAGATCCC | 0.333 ± 0.0797 E-score |
| AGATACGG | 0.372 ± 0.019 E-score |

| Sequence | binding signal |
| --- | --- |
| CAATCGTA | 0.235 ± 0.0447 E-score |
| AATCCAGG | 0.415 ± 0.00511 E-score |
| AGTTGGAT | 0.269 ± 0.0791 E-score |
| AAATCATA | 0.343 ± 0.0134 E-score |
| ACCGTATC | 0.274 ± 0.0523 E-score |
| CAATCCCG | 0.284 ± 0.05 E-score |
| AATTTTCA | 0.228 ± 0.0322 E-score |
| ATCCCCGG | 0.256 ± 0.0142 E-score |
| ACAATATA | 0.206 ± 0.0382 E-score |
| AAGATCTC | 0.406 ± 0.00477 E-score |
| ATCTAGAC | 0.287 ± 0.00928 E-score |
| ACTGAGAT | 0.247 ± 0.0201 E-score |
| ATATTCGC | 0.321 ± 0.0229 E-score |
| ATTCCCAA | 0.344 ± 0.0159 E-score |
| AATATCGT | 0.322 ± 0.0372 E-score |
| CAAGATAC | 0.263 ± 0.0221 E-score |
| AGATCGCC | 0.353 ± 0.0264 E-score |
| AAGATCTT | 0.399 ± 0.0153 E-score |
| CAATTCCC | 0.217 ± 0.0511 E-score |
| ATGATCGC | 0.232 ± 0.0162 E-score |
| CAGCAATC | 0.339 ± 0.0127 E-score |
| ATATCTTC | 0.412 ± 0.0234 E-score |
| AAATAAAG | 0.202 ± 0.0801 E-score |
| AAATATTC | 0.306 ± 0.0275 E-score |
| ATATCAGG | 0.305 ± 0.00775 E-score |

| Sequence | binding signal |
| --- | --- |
| ATCATAAA | 0.232 ± 0.00949 E-score |
| ATATCAAT | 0.281 ± 0.00703 E-score |
| AATCTTGG | 0.386 ± 0.0186 E-score |
| ATTGCTAC | 0.23 ± 0.0982 E-score |
| AATCGTGC | 0.299 ± 0.027 E-score |
| AATCAGTA | 0.268 ± 0.0701 E-score |
| AATCCTAA | 0.395 ± 0.0218 E-score |
| AGAATCTG | 0.4793 ± 0.00413 E-score |
| AATCGTGG | 0.286 ± 0.072 E-score |
| ACCAAATC | 0.406 ± 0.00414 E-score |
| AAAATTTT | 0.271 ± 0.0157 E-score |
| AGAATATA | 0.267 ± 0.0326 E-score |
| AATATAAA | 0.254 ± 0.107 E-score |
| AGATATTG | 0.375 ± 0.0495 E-score |
| AATGAAAT | 0.236 ± 0.00744 E-score |
| AATTATAA | 0.243 ± 0.0945 E-score |
| AAGATTAT | 0.288 ± 0.039 E-score |
| ACGATTGC | 0.345 ± 0.0699 E-score |
| AATCATTA | 0.201 ± 0.157 E-score |
| AAATCAGC | 0.363 ± 0.0041 E-score |
| AAATCTAA | 0.4499 ± 0.000584 E-score |
| AGATTCAG | 0.238 ± 0.0658 E-score |
| ATATTATA | 0.279 ± 0.00302 E-score |
| AGATCCCC | 0.378 ± 0.0125 E-score |
| ATACGCTA | 0.239 ± 0.0564 E-score |

| Sequence | binding signal |
| --- | --- |
| AATTTCGT | 0.284 ± 0.0162 E-score |
| ACGCTGAT | 0.235 ± 0.108 E-score |
| ATCTATGG | 0.205 ± 0.011 E-score |
| AATTATCC | 0.204 ± 0.00884 E-score |
| ACATATCT | 0.344 ± 0.0128 E-score |
| CAATCAGA | 0.206 ± 0.101 E-score |
| ATTCCATA | 0.257 ± 0.00403 E-score |
| ATGTAGTA | 0.223 ± 0.0748 E-score |
| AGAATTAC | 0.23 ± 0.0195 E-score |
| AAATCTAC | 0.441 ± 0.0198 E-score |
| ATTTCCGG | 0.295 ± 0.0475 E-score |
| AGATTATA | 0.31 ± 0.0066 E-score |
| ATTTCGTG | 0.367 ± 0.0218 E-score |
| AATCCACT | 0.364 ± 0.0439 E-score |
| AATCTACG | 0.38 ± 0.0162 E-score |
| ATATCACA | 0.369 ± 0.031 E-score |
| AATCTGAA | 0.444 ± 0.0239 E-score |
| AGATTCAC | 0.289 ± 0.0335 E-score |
| AAGATATT | 0.393 ± 0.0518 E-score |
| AAAATCGT | 0.39 ± 0.0061 E-score |
| AATCGAAC | 0.213 ± 0.0388 E-score |
| AATCCGGC | 0.3885 ± 0.00169 E-score |
| ATCTTAAT | 0.321 ± 0.00718 E-score |
| ACGAAAAT | 0.272 ± 0.0271 E-score |
| ATACATAT | 0.204 ± 0.0258 E-score |

| Sequence | binding signal |
| --- | --- |
| ACCTGGAT | 0.224 ± 0.0187 E-score |
| ATTCTCCC | 0.255 ± 0.0215 E-score |
| AATCCATG | 0.381 ± 0.0124 E-score |
| ATCTACAC | 0.34 ± 0.0325 E-score |
| ATCTGTAG | 0.3 ± 0.055 E-score |
| ACGATCTA | 0.252 ± 0.0264 E-score |
| AATCGTCT | 0.277 ± 0.0759 E-score |
| ATTGCGGA | 0.359 ± 0.0313 E-score |
| AAATAAAT | 0.24 ± 0.102 E-score |
| AATCTGAG | 0.415 ± 0.0436 E-score |
| AAATCTCC | 0.439 ± 0.00952 E-score |
| ATCTGGAA | 0.351 ± 0.0575 E-score |
| ATTCCGAG | 0.275 ± 0.0409 E-score |
| AGAATTTC | 0.267 ± 0.0165 E-score |
| AGATATTC | 0.451 ± 0.0112 E-score |
| AATCCCGA | 0.358 ± 0.0612 E-score |
| AGATTATG | 0.35 ± 0.0249 E-score |
| ATCTTTGG | 0.304 ± 0.0128 E-score |
| ATCGCTTC | 0.206 ± 0.0242 E-score |
| ATCTCATA | 0.291 ± 0.0411 E-score |
| AGAGATAC | 0.222 ± 0.0223 E-score |
| ATAAAATA | 0.22 ± 0.00301 E-score |
| AATATCTG | 0.423 ± 0.0344 E-score |
| ATCTCTGA | 0.269 ± 0.143 E-score |
| ATATTGAT | 0.248 ± 0.0795 E-score |

| Sequence | binding signal |
| --- | --- |
| CAATCCGC | 0.305 ± 0.107 E-score |
| ATTTCACA | 0.304 ± 0.0596 E-score |
| AGAATCAA | 0.342 ± 0.0419 E-score |
| AAGAATCG | 0.374 ± 0.0323 E-score |
| ATTGCGTG | 0.388 ± 0.00526 E-score |
| AGAGAATC | 0.4789 ± 0.00191 E-score |
| AAAGTATC | 0.243 ± 0.0118 E-score |
| ATTCTCAG | 0.32 ± 0.0298 E-score |
| AATTTCCG | 0.257 ± 0.00588 E-score |
| AACGAATC | 0.367 ± 0.0566 E-score |
| ATCAGATC | 0.35 ± 0.0204 E-score |
| AGATCGCA | 0.396 ± 0.016 E-score |
| AATATCCG | 0.426 ± 0.013 E-score |
| CACAATCA | 0.27 ± 0.109 E-score |
| AGGATATA | 0.211 ± 0.0455 E-score |
| ACAGATTC | 0.429 ± 0.0275 E-score |
| AATCTGGC | 0.416 ± 0.0222 E-score |
| AGGCGGAT | 0.206 ± 0.0564 E-score |
| ATCCGAGA | 0.308 ± 0.0203 E-score |
| ATCCGCGC | 0.215 ± 0.0363 E-score |
| ACTTAGAT | 0.257 ± 0.118 E-score |
| AATGCAAT | 0.303 ± 0.0228 E-score |
| AAAATCAT | 0.302 ± 0.0817 E-score |
| ATCTTGTA | 0.28 ± 0.00362 E-score |
| AGATCTGC | 0.411 ± 0.029 E-score |

| Sequence | binding signal |
| --- | --- |
| AGGATCGC | 0.357 ± 0.0151 E-score |
| AATCTCTA | 0.3774 ± 0.00278 E-score |
| ATATTGCC | 0.249 ± 0.0822 E-score |
| ATATCCCA | 0.3708 ± 0.000904 E-score |
| ACATAGAT | 0.223 ± 0.0149 E-score |
| AGATACTG | 0.33 ± 0.00398 E-score |
| ATATTTTG | 0.274 ± 0.0771 E-score |
| ATCTGATC | 0.329 ± 0.0755 E-score |
| ATTGCGTA | 0.367 ± 0.0361 E-score |
| ATCTATAC | 0.231 ± 0.121 E-score |
| ATAGAGAT | 0.276 ± 0.0241 E-score |
| AGGAAATA | 0.239 ± 0.0792 E-score |
| ATTCTGTA | 0.271 ± 0.104 E-score |
| AATATATG | 0.252 ± 0.0059 E-score |
| AGAATCGA | 0.342 ± 0.0111 E-score |
| AATATTGC | 0.225 ± 0.0215 E-score |
| ATTCTCCG | 0.338 ± 0.0548 E-score |
| ATCAGGAA | 0.288 ± 0.064 E-score |
| ATTCTATC | 0.261 ± 0.0903 E-score |
| ATATCGTA | 0.364 ± 0.049 E-score |
| AAAGAATC | 0.432 ± 0.00665 E-score |
| AACAAGAT | 0.228 ± 0.0325 E-score |
